# The list is not random: actives were taken first. Their share in the collection is about 10%.
# RORg inh: inhibitors of mouse ROR gamma transcriptional activity | P51450 | Drosophila S2 Gal4-RORgamma UAS-luciferase reporter, 20 h | Potency, µM (top dose mostly 53.6 µM), for inactives: at the highest dose activity change, negative = inhibition, hits mostly inhibitors | 310,000 tested, 5.4% active | AID 2551; note: % is set by controls: 0 for no effect and ±100 for the full control effect; nearly all actives have a fitted effect of over 60% in size
# Target sequence (P51450 whole entry, looked up, the tested form may be a part): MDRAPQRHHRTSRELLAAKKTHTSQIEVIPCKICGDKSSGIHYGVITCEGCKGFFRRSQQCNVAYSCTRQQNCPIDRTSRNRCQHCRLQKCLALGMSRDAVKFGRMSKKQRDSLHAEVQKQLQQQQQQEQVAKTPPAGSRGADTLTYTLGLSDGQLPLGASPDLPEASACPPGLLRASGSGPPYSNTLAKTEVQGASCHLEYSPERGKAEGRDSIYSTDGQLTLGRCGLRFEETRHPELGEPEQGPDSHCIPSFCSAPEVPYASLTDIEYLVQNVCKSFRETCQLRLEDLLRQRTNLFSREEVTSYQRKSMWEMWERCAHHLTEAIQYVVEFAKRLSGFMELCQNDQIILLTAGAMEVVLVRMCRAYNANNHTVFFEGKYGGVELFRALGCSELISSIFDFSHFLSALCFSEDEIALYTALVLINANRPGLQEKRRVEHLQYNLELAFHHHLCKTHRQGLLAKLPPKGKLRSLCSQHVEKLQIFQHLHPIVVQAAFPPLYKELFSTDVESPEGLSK
#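 Read-out: Photinus luciferase luminescence; inhibitors lower reporter signal. Insect Schneider cells with Gal4-ROR gamma fusion under metallothionein promoter, UAS reporter; 700 uM final copper sulfate induction, 20 hr, ambient temperature.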
# KB-3-1 tox: KB-3-1 parental cell cytotoxicity; KB-3-1 viability, CellTiter-Glo ATP luminescence, 72 h; Potency, µM (highest dose often 46.1 µM), actives largely listed as cytotoxic; 400,000 tested, 1.4% active; AID 1347075; note: % is set by controls: 0 for no effect and ±100 for the full control effect; nearly all actives have a fitted effect of over 60% in size
#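 72 h, 37 °C compound treatment of KB-3-1 parental cells; CellTiter-Glo added, 10 min, luminescence read. Data corrected against DMSO-only plates and normalized before curve fitting.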
# KB-V1 cytotox: KB-V1 MDR subline cytotoxicity; Potency, µM (highest dose often 46.1 µM), actives largely listed as cytotoxic; 400,000 tested, 3.4% active; AID 1347076; KB-V1 MDR cells viability, CellTiter-Glo, 72 h; note: % is set by controls: 0 for no effect and ±100 for the full control effect; nearly all actives have a fitted effect of over 60% in size
#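 Following 72 h at 37 degrees C with compound, KB-V1 cell viability was read by CellTiter-Glo luminescence, medium being phenol-red-free DMEM plus 10% FBS; concentration-response parameters came from normalized, curve-fitted qHTS data.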
# SW480 rereplic: inducers of DNA re-replication in SW480 colon cancer cells; Potency, µM (series often up to 46.1 µM), inactives show at the top dose re-replication activation, actives largely listed as activators; SW480 DNA re-replication, Hoechst DNA content imaging, 48 h; 340,000 tested, 1.8% active; note: % of control where 0% means no effect; nearly all actives have a fitted effect of over 55% in size
#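 Cells (250 per well) received 23 nL compound or DMSO by pin tool and were kept 48 hr at 37 C, 5% CO2. Nuclei were then stained with Hoechst for 40 min and scanned for DNA content.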
# Gal4-VP16 FLuc: counter-screen for ROR gamma inhibitors: Gal4-VP16 reporter. Drosophila S2 Gal4-VP16 UAS-luciferase, luminescence, 20 h. Potency, µM (series often up to 53.6 µM), for the others: top-dose activity, negative = inhibition, actives largely listed as inhibitors. 310,000 tested, 3.5% active;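 note: Gal4-VP16 expression switched on by copper sulfate through the metallothionein promoter; % is set by controls: 0 for no effect and ±100 for the full control effect; nearly all actives have a fitted effect of over 50% in size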
# MCF10A rerep: inducers of DNA re-replication in MCF 10A breast cells | 350,000 tested, 2.9% active | MCF 10A DNA re-replication, Hoechst nuclear intensity, 48 h | Potency, µM (top dose mostly 46.1 µM), without a hit: top-dose activity, positive = re-replication, usual class: activators | AID 624296; note: % of control where 0% means no effect; nearly all actives have a fitted effect of over 50% in size
# * = called active by the depositor; i = inactive; ? = inconclusive; . = not tested or not shown; ! = not confirmed by another sample; [ ] = remark or other dose. Calls come from the whole dose curve; as a rule, active = well fitted curve in the direction sought with a large enough effect; inconclusive = small, poorly fitted or top-dose-only effect, or another doubt; inactive = no such curve, though single readings can be large; an effect the other way counts as inactive or inconclusive. Potency is the fitted concentration of half-maximal effect.
SMILES,RORg inh,KB-3-1 tox,KB-V1 cytotox,SW480 rereplic,Gal4-VP16 FLuc,MCF10A rerep
CCc1cc2c(=O)n(C(C)C(=O)OC3CCCCC3)cnc2s1 (stereo not drawn),33%,i,?,0%,7%,?
C[C@]12CC[C@H](O)C[C@H]1CC[C@@H]1[C@@H]2C[C@@H](O)[C@]2(C)[C@@H](C3=CC(=O)OC3)CC[C@]12O,.,1.3µM*,1.6µM*,?,.,?
CC[C@]1(O)CC[C@H]2[C@@H]3CCC4=CCCC[C@@H]4[C@H]3CC[C@@]21C,1%,.,.,24µM*,4%,?
O=C1c2ccccc2C(=O)C1C(=O)C(c1ccccc1)c1ccccc1,19%,.,.,?,8%,24µM*
O=C(N/N=C/c1c(O)n(CCC2=CCCCC2)c(=S)[nH]c1=O)c1ccccc1,5µM*,i,i,?,?,?
CC[C@H](CO)NC(=O)[C@H]1C=C2c3cccc4[nH]cc(c34)C[C@@H]2N(C)C1,-1%[16.9 µM],.,.,.,-1%[17 µM],.
COc1ccc(CCNC(=O)N2c3ccccc3Sc3ccccc32)cc1,.,?,?,24%,.,16µM*
CC12CCC3C(=CCc4cc(O)ccc43)C1CCC2=O (stereo not drawn),-3%,.,.,.,4%,.
C#CCOC(C(=O)OCCN(C)C)(c1ccccc1)c1ccccc1,13%,.,.,5%,2%,7%
COc1cc2c(cc1OC)-c1c(OC)c(OC)c(C=O)c3c1[C@H](C2)N(C)CC3,-1%,.,.,.,1%,.
O=C(c1ccccc1)C(CN1CCCC1)c1ccccc1 (stereo not drawn),5.6µM*,5.2µM*,5.2µM*,7.3µM*,4.5µM*,3.3µM*
Cc1ccc(OCC(=O)N2CCN(C3CCC(c4ccccc4)CC3)CC2)cc1 (stereo not drawn),10%,i,?,-2%,2%,13µM*
C/C=C1/CN2CC[C@]34C(=C(C=O)[C@H]1C[C@@H]23)Nc1ccccc14,15%,.,.,.,14%,.
Cn1c(O)c(C2=NNC(c3ccc(Cl)cc3)C2)c(=O)n(C)c1=O (stereo not drawn),7.1µM*,i,i,?,5µM*,-9%
Fc1ccccc1-c1n[nH]c(=S)n1Cc1ccccc1,7.1µM*,i,i,?,11µM*,-9%
COc1ccc2c(c1)C(NC(C)=O)CCc1cc(OC)c(OC)c(OC)c1-2 (stereo not drawn),.,0.15µM*,0.37µM*,0.058µM*,.,?
CN1CC[C@@H]2CN3CCc4cccc(c43)[C@H]2C1,-10%,.,.,.,9%,.
CN(C(=O)Oc1ccc(Cl)c2cccnc12)c1ccccc1,?,i,18µM*,5%,13%,9%
Cc1cc(NC(=O)COC(=O)c2c(C)nn(Cc3ccccc3)c2C)no1,41%,?,?,3%[9.22 µM],-20%,0%
COC1CC(=C(c2cccs2)c2cccs2)C[N+](C)(C)C1 (stereo not drawn),19%,.,.,-3%,7%,2%
COc1ccc(CCNc2oc(-c3ccc(OC)c(OC)c3)nc2P(=O)(OC)OC)cc1OC,19%,i,i,1%,?,4%
CCn1c(C)[n+](CC(O)COCC2CC=CCC2)c2ccccc21 (stereo not drawn),8%,i,i,-5%,3%,?
O=C(c1cc([N+](=O)[O-])ccc1N1CCNCC1)N1CCOCC1,-13%,i,i,-24%,-1%,-3%
O=C1C=CC(=O)C=C1,11µM*,i,i,-66%,1%,1%
CN(Cc1cccc(-c2ccncc2)c1)C(=O)Oc1ccccc1Cl,.,15µM*,i,.,.,.
SMILES,RORg inh,KB-3-1 tox,KB-V1 cytotox,SW480 rereplic,Gal4-VP16 FLuc,MCF10A rerep
CCCNC(=O)c1c(N)n(Cc2ccco2)c2nc3ccccc3nc12,2%,i,i,?,-6%,2.1µM*
CN(C(=O)Cc1ccc(Cl)c(Cl)c1)[C@H](CN1CCCC1)c1cccc(N=C=S)c1,32µM*,.,.,.,?,.
CCCCCn1c(=O)c(C(=O)Nc2nc(CC(=O)OCC)cs2)c(O)c2ccccc21,6%,i,6.5µM*,-3%,-17%,-3%
CCOC(=O)N(C)C(=O)CSP(=S)(OCC)OCC,-9%,.,.,.,7%,.
O=C(CCCCCn1c(=S)[nH]c2ccccc2c1=O)N1CCC2(CC1)OCCO2,10µM*,i,i,-15%,?,3%
Cc1ccc(O)c(C(=O)c2cc(C(=O)NCCC(C)C)c(=O)n(CCC(C)C)c2)c1,14%,i,?,?,-11%[10 µM],?
CC(=O)O[C@H]1[C@H]2[C@@H](OC(=O)Cc3ccccc3)[C@@H](C)C[C@]2(OC(C)=O)C(=O)/C(C)=C/[C@@H]2[C@H](CC[C@@]13CO3)C2(C)C,?,.,.,.,0%,.
CC(C)CCNC(=O)CNC(=O)[C@@H](C)NC(=O)[C@@H](N)Cc1ccc(O)cc1,-3%,.,.,.,-5%,.
Cc1nnc2ccc(-c3cccc(C(F)(F)F)c3)nn12,16%,i,12µM*,-97%,-3%,4%
CC(=O)Oc1ccc(/C=C/c2cc(OC(C)=O)cc(OC(C)=O)c2)cc1,4µM*,.,.,.,?,.
Nc1cccc2ccccc12,-23%,.,.,.,2%,.
CCCCCCCCc1ccc(O)cc1,0%,?,i,5%,-15%,29%
O=C1NC(=O)C(=Cc2cc(Cl)ccc2OCc2ccc(C(=O)O)cc2)C(=O)N1,?,i,i,?,?,0.92µM*
O=C(N/N=C\c1ccc(COc2ccc([N+](=O)[O-])cc2)o1)c1cccc(Cl)c1,1.8µM*,i,i,15%,2.5µM*,18%
Oc1c(Cl)cccc1Cl,-2%,.,.,.,6%,.

# Screens deposited in PubChem BioAssay by National Center for Advancing Translational Sciences (NCATS).
